Assay outcomes as filed in PubChem.
Only some compounds are listed: those with a hit (about 6.2% of all), similar ones and a draw of the others.
KinaseGlo FLuc = blocks Kinase-Glo luciferase, a counter-screen artifact; Kinase-Glo luciferase, ATP luminescence, 8 min; Potency, µM (series often up to 38.3 µM), for the others: at the top dose activity change, negative = inhibition, most hits filed as inhibitors; Q27757; 0.28% of 200,000 active; note: nearly all actives have a fitted effect of over 60% in size
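Light output from Kinase-Glo luciferase with luciferin and 10 uM ATP in 50 mM imidazole pH 7.2, KCl, MgCl2, Tween 20, BSA; compound pin-delivered, 8-min ambient incubation, then luminescence read.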
RORg inh = blocks mouse ROR gamma transcriptional activity; P51450; Drosophila S2 Gal4-RORgamma UAS-luciferase reporter, 20 h; Potency, µM (series often up to 53.6 µM), inactives show at the highest dose activity change, negative = inhibition, usual class: inhibitors; 5.4% of 310,000 active; note: nearly all actives have a fitted effect of over 60% in size
Target sequence (P51450 whole entry, looked up, the tested form may be a part): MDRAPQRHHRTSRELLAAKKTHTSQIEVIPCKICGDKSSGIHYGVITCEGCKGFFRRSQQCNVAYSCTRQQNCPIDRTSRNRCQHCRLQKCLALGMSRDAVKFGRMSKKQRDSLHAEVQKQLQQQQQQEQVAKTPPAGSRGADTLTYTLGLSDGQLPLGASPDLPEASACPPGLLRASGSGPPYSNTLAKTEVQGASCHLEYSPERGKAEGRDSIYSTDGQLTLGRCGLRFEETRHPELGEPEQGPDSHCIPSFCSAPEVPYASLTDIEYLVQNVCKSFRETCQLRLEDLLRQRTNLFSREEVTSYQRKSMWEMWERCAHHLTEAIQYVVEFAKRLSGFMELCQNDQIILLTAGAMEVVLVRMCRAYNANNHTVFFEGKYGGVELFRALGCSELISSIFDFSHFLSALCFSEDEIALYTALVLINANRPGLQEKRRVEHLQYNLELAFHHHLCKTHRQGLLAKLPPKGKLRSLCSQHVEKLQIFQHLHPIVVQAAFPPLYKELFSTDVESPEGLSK
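Read-out: Photinus luciferase luminescence; inhibitors lower reporter signal. Insect Schneider cells with Gal4-ROR gamma fusion under metallothionein promoter, UAS reporter; 700 uM final copper sulfate induction, 20 hr, ambient temperature.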
Gal4-VP16 FLuc = counter-screen for ROR gamma inhibitors: Gal4-VP16 reporter; Potency, µM (highest dose often 53.6 µM), without a hit: at the top dose activity, negative = inhibition, actives largely listed as inhibitors; 3.5% of 310,000 active; Drosophila S2 Gal4-VP16 UAS-luciferase, luminescence, 20 h; AID 2546;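 note: Gal4-VP16 expression switched on by copper sulfate through the metallothionein promoter; nearly all actives have a fitted effect of over 50% in size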
Numbers without * were called inactive; ? = inconclusive; nt = not tested or not shown; [ ] = remark or other dose. Calls come from the whole dose curve; as a rule, active = well fitted curve in the direction sought with a large enough effect; inconclusive = small, poorly fitted or top-dose-only effect, or another doubt; inactive = no such curve, though single readings can be large; an effect the other way counts as inactive or inconclusive. % is set by controls: 0 for no effect and ±100 for the full control effect; potency is the fitted concentration of half-maximal effect.

SMILES	KinaseGlo FLuc	RORg inh	Gal4-VP16 FLuc
CC(C)Sc1nnc(CNC(=O)C23CC4CC(CC(C4)C2)C3)n1Cc1ccccc1	3%	-40%	-8%
CSc1cccc(NC(=S)NN(C)C)c1	nt	3.2µM*	10µM*
CCOc1ccc(-n2ccnc2SCC(=O)N2CCCc3ccccc32)cc1	0%	7.1µM*	?
COc1cccc(N=Nc2ccc3cccnc3c2O)c1	nt	0.56µM*	0.89µM*
COc1cc(C2CC(=O)Oc3ccc(O)cc32)cc(OC)c1OC (configuration not stated)	1%[39.9 µM]	5%	-11%
S=C(Nc1ccccc1Cl)NC1CCCCCC1	2%	3.5µM*	10µM*
COc1ccccc1N1CCN(Cc2ccc(Br)o2)CC1	-3%	12%	20µM*
Cc1ccc(CC(=O)Nc2ccccc2-c2ccccc2)cc1C	-4%	0%	1%
O=C(CN1C(=O)/C(=C/c2c(F)cccc2Cl)Oc2ccccc21)NCc1ccco1	-2%	30%	-15%
CCOc1ccc2nc(NC(=O)c3cnc(C)cn3)sc2c1	-6%	1.8µM*	5.6µM*
O=C(COC(=O)CNC(=O)c1ccccc1)NCCc1ccccc1	3%	10µM*	0%
CCC1(c2ccc(O)cc2)NC(=O)N(C)C1=O (configuration not stated)	nt	0%	-3%
O=C(N/N=C/c1ccc(O)cc1)c1cc(-c2ccccc2)nc2ccccc12	nt	-21%	28%
CCOC(=O)C(Sc1cc(-c2ccccc2)nc2ncnn12)C(C)=O (configuration not stated)	nt	0.63µM*	2.8µM*
Oc1[nH]c(=S)sc1/C=C1\C(c2ccccc2)=Nc2ccccc21	-1%	26%[10 µM]	-13%
O=C(CCC1CCCC1)NNC(=O)c1cccc(Cl)c1	nt	-1%	2%
COc1ccc(NC(=O)O/N=C2/CCCc3ccc(OC)cc32)cc1	nt	-14%	2%
Cn1cnnc1SCC(=O)Nc1ccc(OCc2ccccc2)cc1	-3%	17%	?
CC(CCc1ccccc1)NC(=O)CCCn1ncn2c(cc3occc32)c1=O (configuration not stated)	nt	-11%	-2%
O=C(NC(=S)NNC(=O)c1ccccc1F)c1cccnc1	nt	11µM*	?
COc1ccc(C(=O)/C=C/Nc2ccc(S(=O)(=O)Nc3cccc(C(C)=O)c3)cc2)cc1	1%	-37%	5.6µM*
CCCCOc1ncnc2c1[nH]c1ccc(F)cc12	-1%	?	7.9µM*
O=S(=O)(NC1CC1)c1ccccc1	nt	-15%	0%
NC(N)=N[C@@H]1C(O)[C@H](N=C(N)N)[C@@H](O)C(O)[C@H]1O (some centres not stated)	2%[7.66 µM]	nt	nt
C=CC[C@@H]1C=C[C@@H](O/N=C2/[C@H]3O[C@@H]3[C@@H](O)[C@H]3[C@H]2CCn2c(=O)n(-c4ccccc4)c(=O)n23)[C@@H](CO)O1	nt	27%[10 µM]	-4%[10 µM]
SMILES	KinaseGlo FLuc	RORg inh	Gal4-VP16 FLuc
Cc1ccc(CNC(=O)CCC2CCCN(C(=O)CCC(F)(F)F)C2)o1 (configuration not stated)	3%	0%	2%
S=c1[nH]nc(Cc2ccc(Cl)cc2)n1-c1ccc2c(c1)OCCO2	4%	2.8µM*	-21%
O=C(Cc1ccccc1)NCCC1=CCCCC1	1%	18%	-6%
CCCn1c(C)nc2c(NCCOC)nc(C)nc21	0%	-2%	-9%
Cc1ccc(NC(=O)c2ccc(NC(=O)C3CCCCC3C(=O)O)cc2)cc1 (configuration not stated)	nt	0%	-9%
COc1ccc(/C=N/Nc2ncc(C(F)(F)F)cc2Cl)cc1OC	-2%	?	3.5µM*
CS(=O)(=O)c1ccc2nc(NC(=O)c3ccc(Cn4cc(Br)cn4)o3)sc2c1	nt	17%	-5%
Cc1ccc(NC(=O)N2CCCC2)cc1Cl	-4%	-12%	-1%
CN(Cc1ccco1)c1ncnc2ccc(-c3ccccc3C(F)(F)F)cc12	nt	40%	-10%
O=C(NCC1CCCO1)c1ccc2c(=O)n(-c3ccccc3)c(=S)[nH]c2c1 (configuration not stated)	-1%	-13%	-5%
CN(C)CCCN=Cc1c(-c2ccccc2)[nH]n(-c2nc3ccccc3s2)c1=O	-1%	0%	-13%
CNc1nc(C)nc(-n2nc(C)cc2C)n1	-11%	6.3µM*	?
CC1CC2(C)Oc3ccccc3CC2C(C)C1CNCCCN(C)C (configuration not stated)	-3%	?	?
O=C(COc1ccccc1[N+](=O)[O-])Nc1ccc(Br)cc1	nt	-17%	-10%
O=C(COc1ccc(Cl)cc1Cl)NCc1ccco1	-1%	?	-18%
CCC(Oc1ccccc1F)C(=O)NCCCn1ccnc1 (configuration not stated)	nt	10%	-3%
OCC#Cc1cnc2ccccc2c1	-7%	9%	-7%
c1ccc2sc(SCSc3nc4ccccc4s3)nc2c1	-8%[7.66 µM]	-18%	11%
Cc1cc(NC(=O)c2ccc(Cl)cc2)n(CCOC(=O)c2ccc(Cl)cc2)n1	3%	?	16µM*
COc1ccc(CNC(=O)Nc2cccc(C)c2)cc1	-4%	6%	?
COc1ccc(/C(N)=N/O)c(OC)c1	-1%	-15%	5%
Cc1ccc(Nc2nc(N)nc(CN3CCN(c4ccccc4F)CC3)n2)cc1	-4%	11µM*	-4%
COCCN(C(=O)COc1ccc(Cl)cc1)c1nnc(-c2cccnc2)s1	4%	?	-4%
O=C(NC(=S)Nc1ccc(N2CCCCC2)c(Cl)c1)c1ccc2c(c1)OCCO2	-4%	3.2µM*	6.3µM*
Nc1ccc(C(=O)N/N=C/c2cn(Cc3ccccc3F)c3ccccc23)cc1	nt	14µM*	?
SMILES	KinaseGlo FLuc	RORg inh	Gal4-VP16 FLuc
Cc1ccc(-c2nc3ccccc3c(=O)o2)cc1	nt	10%[1.91 µM]	-4%
CCn1c(SCC(=O)NCc2ccco2)nnc1-c1cccs1	1%	11µM*	?
O=C(NNC(=S)Nc1ccccc1C(F)(F)F)c1cccnc1	8%	-22%	-14%
Cc1cccc(C)c1OCC(=O)Nc1ccccc1C(=O)N1CCOCC1	nt	-3%	1%
C=CCn1c(Cc2cccs2)nnc1SCC(=O)Nc1cc(OC)cc(OC)c1	-2%	43%	3%
O=C(CCc1ccccc1)Nc1ccc2c(c1)C(=O)OC2	nt	?	23%
COc1ccc(S(=O)(=O)N(C)C)cc1NC(=O)CSc1nncs1	0%	7%	-14%
O=C(CNc1ccccc1Cl)N/N=C1\CCCc2ccccc21	-1%	-19%	-5%
CCCCCCCCCCCC(CC1OC(=O)C1CCCCCC)OC(=O)C(CC(C)C)NC=O (configuration not stated)	-2%	-2%	4%
CCN(CC)c1ccc(C(=S)N2CCN(c3ccccc3)CC2)cc1	0%	13µM*	?
O=C(Nc1nc2ccccc2[nH]1)c1ccc(Br)o1	-15%	7.1µM*	?
CCOc1cnn(-c2cc(Oc3ccc(C)cc3)ncn2)c(=O)c1Cl	-3%	4%	4%
O=C(c1ccc2c3n(nc2c1)-c1ccc(Cl)cc1CO3)N1CCCCC1	nt	-11%	9%
